From PubChem BioAssay (NCATS)
Results filed as inconclusive are left out. Activity calls are given as the source filed them. Calls come from the whole dose curve; as a rule, active = well fitted cell-killing curve with a large enough effect; inconclusive = small, poorly fitted or top-dose-only effect, or effect the other way; inactive = flat fitted curve, though single readings scatter.

tested on: CASKI; assay: Primary qHTS to identify gynecologic anti-cancer compounds using libraries of approved drugs and bioactive compounds (AID 1345084); conditions: Gynecologic cancer cell panel viability, ATPlite luminescence, 48 h; series mostly up to 57.5 µM; activity change, negative = cytotoxicity: at the top concentration; note: nearly all actives have a fitted effect of over 55% in size
Procedure, shortened: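 Luminescence from the ATPlite ATP-monitoring reagent indicates viable cell number; lower signal means cytotoxicity. Cells received compound 16 h after seeding and were exposed for 48 h across five concentrations.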
% is set by controls: 0 for no effect and ±100 for the full control effect; potency is the fitted concentration of half-maximal effect.

| Compound | activity change, negative = cytotoxicity | Potency |
| --- | --- | --- |
| Cc1ccnn1-c1ccc(C(=O)N2CCN(S(=O)(=O)c3ccc(Cl)c(C(F)(F)F)c3)CC2)cc1 | 4.09% (inactive) | – |
| Fc1ccc(N2CCCCC2)c(NC(=S)c2ccncc2)c1 | -3.02% (inactive) | – |
| O=C(Cc1c(F)cccc1F)Nc1cc(OCc2ccc(Cl)cc2)ccn1 | 6.29% (inactive) | – |
| CCN(c1cc(-c2ccc(CN3CCOCC3)cc2)cc(C(=O)NCc2c(C)cc(C)[nH]c2=O)c1C)C1CCOCC1 | -0.264% (inactive) | – |
| C/C=C(/C)C(=O)O[C@@H]1C[C@@H](OC(=O)CC(C)C)C2(C)C3C(=O)C=C(C)C2C3C1(C)C (some centres not stated) | -6.56% [at 25.3 µM] (inactive) | – |
| COc1ccc(S(=O)(=O)N2CCC[C@H]2C(=O)Nc2cc(C)cc(C)c2)cc1 | 0.772% (inactive) | – |
| CN(C)C(=O)Nc1cc(-c2ccccc2)ccc1N(C)C | 0.107% (inactive) | – |
| COc1ccc(NC(=O)c2ccc(C(=N)N(C)C)cc2)c(C(=O)Nc2ccc(Cl)cn2)c1 | 11.2% (inactive) | – |
| Nc1nccc(-c2c(-c3ccc(F)cc3)ncn2C2CCCCC2)n1 | -2.33% (inactive) | – |
| CC(C)c1cc(-c2ccc(F)c3ccccc23)nc(N)n1 | 4.57% (inactive) | – |
| CNc1cccc(CCOc2ccc3c(c2)CN(CC(F)(F)F)C(=O)[C@H](CC(=O)O)C3)n1 | -0.472% (inactive) | – |
| OC[C@H]1O[C@@H](OC/C=C/c2ccc(O)cc2)[C@H](O)[C@@H](O)[C@@H]1O | -27.8% [at 38.5 µM] (inactive) | – |
| Cn1ccc(NC(=O)c2cc(Oc3ccc(C(=O)N4CCC4)c(F)c3)c3c(c2)OC(C)(C)C3)n1 | 16.5% (inactive) | – |
| COc1ccc2nc3n[nH]c(C)c3c(NCCOCCO)c2c1 | -10.9% (inactive) | – |
| CC(=O)Nc1cccc(Nc2ncnc(N3CCC(OCc4ccc(OC(F)(F)F)cc4)CC3)n2)c1C | -25.7% (inactive) | – |
| C=C(C(=O)OC[C@H]1O[C@@H](OC(=O)/C=C/c2ccccc2)[C@H](O)[C@@H](O)[C@@H]1O)C(O)CO (some centres not stated) | -13.3% [at 25.3 µM] (inactive) | – |

| Compound | activity change, negative = cytotoxicity | Potency |
| --- | --- | --- |
| COc1ccccc1C(=O)Nc1cc2c(cc1N1CCCC1)n(C)c(=O)n2C | 7.27% (inactive) | – |
| Clc1cccc(COc2cncc(N3CCNCC3)n2)c1 | -10% (inactive) | – |
| CCOc1cn(-c2ccc(F)cc2C)nc1C(=O)Nc1ccc(Oc2ccnc3cc(OC)c(OC)cc23)c(F)c1 | 3.23% (inactive) | – |
| O=C(Nc1ccccc1Br)NC1CCN(c2ccc(C(F)(F)F)cn2)C1 (configuration not stated) | 4.77% (inactive) | – |
| C=CC(C)(O)CC/C=C(/C)COC(=O)C(C)C1CCC(C)(C=C)O1 (configuration not stated) | 2.06% [at 38.5 µM] (inactive) | – |
| COc1cccc(NCCC2(c3ccccc3)CC(C)(C)OC(C)(C)C2)c1 | -2.93% (inactive) | – |
| CC1(NC(=O)c2ccc(C#Cc3cccc(F)c3)cn2)COC1 | -0.188% (inactive) | – |
| O=C(NCCN1CCC(n2c(=O)[nH]c3ccccc32)CC1)c1cc2cc(F)ccc2[nH]1 | -0.211% (inactive) | – |
| Cc1c(C(=O)Nc2ccc(N3CCC(N4CCOCC4)CC3)c(C#N)c2)cnn1-c1ccc(Cl)cc1 | 1.27% (inactive) | – |
| CCN1CCC[C@@H]1CNC(=O)c1ccc2c(c1)NC(=O)c1cccc(C)c1S2 | 8.8% (inactive) | – |
| O=C(CNC(=O)c1cccc(C(F)(F)F)c1)N[C@@H]1CCN(Cc2ccc(Cl)cc2)C1 | -12.1% (inactive) | – |
| CC(=O)NC(C)c1cnc(-c2cnc(Oc3ccc(OC(C)C)cc3)s2)s1 (configuration not stated) | -16.8% (inactive) | – |
| O=C(NNc1nc2cc(F)ccc2n2cccc12)c1cnccn1 | -11.4% (inactive) | – |
| C[C@@H](Nc1ncnc2[nH]c(-c3ccc(O)cc3)cc12)c1ccccc1 | – | 22.4 µM (active) |
| CC1=CC2/C=C(\C)CCC3OC(C)(C)OC3CCC(=O)C23C(=O)NC(CC(C)C)C3C1C (configuration not stated) | 2.61% [at 25.3 µM] (inactive) | – |
| CC1(CO)CC2C(O)C3=C(CC(C)(O)C2C1)C(=O)OC3 (configuration not stated) | -6.53% (inactive) | – |
